Screening data deposited in PubChem BioAssay by several laboratories.
A selection: hits, their analogues and other compounds. The true share with any hit is near 2.7%.
PP1 counter = blocks human PP1-alpha phosphatase, a PP5 counter-screen; purified PP1alpha, OMFP fluorescence; P62136; hit rate 0.9% among 320,000; inhibition, % at 6.7 µM; AID 2235;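 active = inhibition above the mean inhibition of all tested compounds plus 3 SD, computed separately for each screening campaign, cut at about 15% in these data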
PP5 inh = PP5 (human) phosphatase inhibition; P53041; purified PP5c, OMFP substrate fluorescence; inhibition, % at 6.7 µM; hit rate 0.18% among 320,000; AID 1987;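 active = inhibition above the campaign's mean inhibition across all tested compounds plus 3 SD, cut at about 9.5% in these data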;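 note: 0% = DMSO only and 100% = 100 µM cantharidin control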
ANO1 activ = activates or potentiates the mouse TMEM16A chloride channel. Q8BHY3. HEK293 TMEM16A/YFP-H148Q/I152L, iodide quench fluorescence; hits give low values. B-score at 10 µM. hit rate 0.3% among 340,000;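 active = fluorescence-ratio B-score plate-corrected deviation score at least 3 library SD below zero, with starting fluorescence score within 5 deviations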;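 note: channel opened by trigger with iodide after compound preincubation; score built on the fluorescence ratio of max minus min over baseline; more negative score means more quench and so TMEM16A activation or potentiation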
FID counter = counter-screen for HCV NS3 helicase inhibitors: DNA intercalator displacement; DNA fluorescent intercalator displacement, fluorescence; inhibition, % at 7.9 µM; hit rate 0.17% among 290,000; in the data active = inhibition above about 37%;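 note: 0% = vehicle and 100% = reference compound; higher means more ethidium bromide displaced from hairpin DNA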
PREPL inh = inhibits the human prolyl oligopeptidase-like enzyme; Q4J6C6; recombinant PREPL, fluorescence polarization activity-based probe; inhibition, % at 5.96 µM; hit rate 0.68% among 320,000; AID 2751; in the data active = inhibition above about 43%;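 note: 0% = enzyme with DMSO and 100% = wells lacking enzyme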
ANO1 block = blocks the mouse calcium-activated chloride channel TMEM16A; Q8BHY3; HEK293 TMEM16A/YFP iodide influx fluorescence, ionomycin; normalized B-score (activity score, 25-100; higher = stronger inhibition) at 10 µM; hit rate 1.2% among 310,000;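 active = ratio plate-corrected score three or more library SD toward inhibition, starting fluorescence score within five deviations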;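 note: score derived from kinetic fluorescence span divided by baseline fluorescence per well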
The depositor's hits bear a star; i = inactive; · = no result shown.

SMILES	PP1 counter	PP5 inh	ANO1 activ	FID counter	PREPL inh	ANO1 block
CC1(C)CC(N2CCC(=O)N(C3CC(C)(C)NC(C)(C)C3)C2)CC(C)(C)N1	-7.5	-1.6	i	37.3*	-3.3	i
O=[N+]([O-])c1ccc(O)c(CSc2nnnn2-c2ccccc2)c1	3.3	2.6	i	0.3	7.2	100*
Cc1nnc(NC(=O)c2sc3nc(-c4cccs4)cc(C(F)(F)F)c3c2N)s1	7.7	0.5	i	-11.8	11.1	i
CCOC(=O)Cc1nn(Cc2nc(-c3ccc(C)cc3)cs2)c(=O)c2ccccc12	1.1	-0.2	i	-9.1	20.1	25*
CC(=O)Oc1cccc2c1C(=O)c1c(OC(C)=O)cc(C(=O)O)cc1C2=O	-0.7	2.2	i	3.2	4.8	i
COC(=O)c1cc(C(=O)OC)cc(N2C(=O)CC(Sc3nc(C)cc(C)n3)C2=O)c1 (stereo unspecified)	-0.3	0.0	-18.4*	-30.0	-2.0	i
Nc1c(C(=O)c2ccc(Cl)cc2)sc2c1c(=O)[nH]c(=O)n2-c1ccccc1	15.9*	0.1	i	-6.2	8.5	i
O=C(CCC(=O)N(CC(=O)NC1CCCCC1)CC1CCCO1)Nc1nccs1 (stereo unspecified)	-3.6	3.8	i	-21.8	11.2	i
COc1ccc(-c2nn(-c3ccccc3)cc2/C=N/NC(=O)c2ccc(Br)o2)cc1	-0.2	4.2	i	-2.7	-4.5	100*
CCS(=O)(=O)N1CCN(c2ncnc3sc(C)c(C)c23)CC1	-4.7	1.0	i	-8.9	15.6	i
COc1ccc(C(=O)Oc2cccc(Nc3ncnc4ccccc34)c2)cc1OC	0.9	2.2	i	-9.4	2.2	i
CCCN(CC(=O)Nc1ccccc1C)C(=O)c1cccc(S(=O)(=O)N2CCN(c3ccccc3)CC2)c1	-2.8	2.0	i	·	-60.0	i
CCCc1cc(=O)oc2cc(OC3CCCCC3=O)ccc12 (stereo unspecified)	·	·	i	-26.5	·	i
CC(C)(C)OC(=O)NC(Cc1ccccc1)C(=O)N1CCC(C(=O)NCC(=O)Nc2ccc(F)cc2)CC1 (stereo unspecified)	-1.6	-1.6	i	-59.7	15.3	i
CN(CC(=O)Nc1sc2c(c1C#N)CCCCC2)Cc1nc2ccccc2c(=O)[nH]1	15.3*	1.1	i	-7.0	2.2	i
COc1ccc(CNCCC(c2ccc(OC)cc2)c2ccccc2OC)cc1 (stereo unspecified)	1.5	2.1	i	5.7	-10.3	i
O=C(Nc1cccc(O)c1)c1ccc(C(F)(F)F)cc1	0.4	-0.7	i	-3.4	12.1	i
CC1Sc2ccc(S(=O)(=O)N3CCC(C(=O)Nc4cccc(Cl)c4)CC3)cc2NC1=O (stereo unspecified)	1.8	5.9	i	-23.7	-6.8	25*
O=C(c1ccc(-c2ccc([N+](=O)[O-])cc2)o1)N1CCN(S(=O)(=O)c2cccs2)CC1	7.0	0.8	i	·	14.6	·
O=C(Nc1ccc(-c2nc3ccccc3o2)cc1)c1ccc(N2CCOCC2)c([N+](=O)[O-])c1	-4.7	-0.8	i	-2.7	9.7	25*
O=C(CSc1ccccc1)NCCCN1CCOCC1	-4.0	0.0	-11.2*	0.9	9.6	i
O=C(N/N=C/c1ccccn1)c1cc(-c2ccccc2Cl)n[nH]1	2.8	0.4	i	-10.0	-4.2	i
CCOC(=O)C1=C(CBr)NC(=O)NC1C (stereo unspecified)	1.3	-1.2	i	1.9	7.2	i
Cc1ccnc(NC(=O)c2cccc(NC(=O)CC3SC(N4CCCCC4)=NC3=O)c2)c1 (stereo unspecified)	-0.7	5.0	-37.6*	·	13.4	·
COc1ccc(/C=N\NC(=O)c2ccccc2OC)cc1COc1ccccc1C	-1.0	1.2	i	-33.8	-2.7	i
SMILES	PP1 counter	PP5 inh	ANO1 activ	FID counter	PREPL inh	ANO1 block
Cc1cc(Cn2nnc3ccccc32)c(O)c(C(C)(C)C)c1	7.1	3.8	i	·	-16.7	i
CCOc1cccc2sc(N(CCCN(C)C)C(=O)c3ccc(S(=O)(=O)N(C)Cc4ccccc4)cc3)nc12	8.0	5.1	i	39.1*	31.1	i
COc1ccc2nc(C)cc(Nc3ccc(N4CCN(C)CC4)cc3)c2c1	-0.7	-1.9	i	83.6*	14.3	i
CCc1noc(C)c1C(=O)Nc1nc(-c2ccc(NC(C)=O)cc2)cs1	-1.3	3.6	i	·	3.9	i
CCC(C)(C)NC(=O)C(c1ccccc1Cl)N(Cc1cccnc1)C(=O)CCC(=O)Nc1cc(C)on1 (stereo unspecified)	-4.3	1.6	i	-32.0	-0.3	i
COc1ccc(CN2C(=O)c3ccccc3C2OC)cc1 (stereo unspecified)	2.3	-5.8	i	-17.2	11.0	i
CCN(C(=O)c1cc(S(=O)(=O)N2CCOCC2)cn1C)c1cccc(C)c1	3.9	2.0	i	-9.8	19.9	100*
CC(C)N(C)Cc1cn(C)nc1-c1ccc(Oc2ccccc2)cc1	-3.6	1.1	i	21.6	24.7	i
Cc1ccc(NC(=O)Cn2nnc(C(=O)Nc3ccc(C)c(C)c3)c2N)cc1	16.2*	0.9	i	5.7	-7.8	i
CCCCCCSc1nnc(-c2cnn(-c3ccccc3)c2-n2cccc2)n1C	9.8	5.0	i	-24.8	10.8	100*
COCCn1c(-c2ccc(OC(F)(F)C(F)C(F)(F)F)cc2)nc2c1c(=O)[nH]c(=O)n2CC(C)C (stereo unspecified)	7.0	2.2	i	-14.8	4.5	100*
COC(=O)c1cc(OC)c(OC)cc1NC(=S)N1CCN(c2ccccc2)CC1	-0.6	2.3	i	-24.1	47.4*	i
O=C(COC(=O)COc1ccccc1)NC1CCS(=O)(=O)C1 (stereo unspecified)	·	·	i	·	16.8	·
COc1ccccc1C(=O)NC(CCSC)C(=O)OCC(=O)NC(=O)NCc1ccco1 (stereo unspecified)	-2.0	0.1	-23.8*	-24.4	7.5	i
CC(C)(C)C(=O)Nc1sc(-c2ccccc2)cc1C(=O)O	0.1	1.4	i	-24.4	2.2	i
Cc1cccc(C(=O)O/N=C2/CC3CCC2(C)C3(C)C)c1 (stereo unspecified)	-4.1	2.5	i	-7.3	2.4	i
CCN1C(=O)C(CC(=O)Nc2ccc(OC)cc2)N(CCc2ccccc2)C1=S (stereo unspecified)	-0.5	1.9	i	-18.9	19.1	i
C=CC[C@H](CC(=O)NCCO)C(=O)NC[C@@H](OC(=O)[C@@H](CC=C)CC(=O)OC(C)(C)C)c1ccccc1	·	·	-17.7*	·	21.7	·
O=C(Cc1ccccc1)NN1CCCCC1	5.0	0.5	i	-4.5	-1.7	i
CC1=CC2=NC(=O)/C(=C\c3cc(C)n(-c4ccccc4)c3C)C(=N)N2O1	-1.5	3.5	-4.95*	-6.2	4.5	i
O=C(Nc1ccc(Cl)c(Cl)c1)Nc1ccccc1NS(=O)(=O)c1cccs1	2.7	1.1	i	-2.6	-4.6	100*
